About 1,600 (0.84%) of roughly 190,000 compounds were called active. The sample holds actives, similar compounds and a random draw of the others, so the mix is not that of the screen.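 Rule for the calls: active = inhibition above a set limit, derived from the sample mean plus 3 SD (cut at about 45% in these data); inconclusive = one replicate passes the limit while the other fails; inactive = the rest.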

The experiment is described as follows: inhibitors of APP translation via 5'UTR reporter, primary screen, APP 5'UTR luciferase, SH-SY5Y cells (AID 1285). The following applies: SH-SY5Y APP 5'UTR-luciferase reporter, luminescence; at 2 µM; stronger effect = higher value. Background: Reporter assays use an easily measured gene product as a stand-in for the process of interest.
Broadly, the inhibition is the drop in the measured response relative to a control, in per cent. On to `CC(=O)Nc1ccc(Nc2c3ccccc3nc3ccccc23)cc1`, for which the inhibition is 92.3% (active). With `CCOC(=O)N1CCN(C(=O)COc2ccc(Br)cc2)CC1` the figure was -13.6% (inactive). With `CCCOc1ccccc1C1CC(=O)Nc2cc3c(cc21)OCO3` (stereo unspecified), the inhibition was 92.3% (active). Under `O=C(Nc1ccc2c(c1)OCO2)c1sc2cc(Cl)ccc2c1Cl` stands -85% (inactive); under `O=C(NCc1ccc2c(c1)OCO2)c1ccc2c(c1)C(=O)N(CC1CCCO1)C2=O` (stereo unspecified), 3.9% (inactive). With `O=C(CSc1ncn[nH]1)Nc1nsc(-c2ccccc2)n1`, the inhibition is -2.5% (inactive).

For `COc1cccc(CC(=O)N2CCCC(CCC(=O)N3CCN(c4ccccn4)CC3)C2)c1` (stereo unspecified), the inhibition is -8.5% (inactive). `O=S1(=O)CCC(NC(=S)SCc2ccccc2Br)C1` (stereo unspecified): the inhibition was 0.3% (inactive). With `CCc1ccc(CNC(=O)C2CC(=O)N(CCc3ccc(C)cc3)C2)cc1` (stereo unspecified) the figure was 50.9% (active). Under `CCCCCCCCCCOC(=O)C[N+](C)(C)CC1CCCCC1O` (stereo unspecified) stands -4.7% (inactive); under `N=C1/C(=C/c2cccn2-c2cccc([N+](=O)[O-])c2)C(=O)N=C2SC=CN12`, 17.8% (inactive); under `Cc1cc(NC(=O)COC(=O)COc2ccc(Cl)cc2C)c([N+](=O)[O-])cc1C`, 8.7% (inactive). Under `COc1cc(Cl)c(C)cc1NC(=O)COC(=O)c1cc(SC)ccc1Cl` stands 6.6% (inactive); under `Cc1ccc2c(c1)C(O)(CC(=O)c1cccc(-n3cccc3)c1)C(=O)N2` (stereo unspecified), -4.6% (inactive); under `CCOC(=O)c1c(NC(=O)C2CC=CCC2C(=O)O)sc(C)c1CC` (stereo unspecified), -12.9% (inactive). For the compound `O=C(N/N=C/c1ccc2c(c1)OCO2)c1ccc(Cn2cc([N+](=O)[O-])cn2)o1`, the inhibition is -17.9% (inactive). With `CCO/C=C1\C(=O)N(c2ccc(OCC)cc2)C(=O)c2ccccc21` the figure was -6.3% (inactive); with `CCOc1cc(/C=C(/C#N)c2ccc(Cl)cc2)cc(Cl)c1OCC(=O)O`, 50.6% (active); with `O=C(NC(=S)Nc1ccc2oc(=O)ccc2c1)c1ccc(-c2cccc(Cl)c2Cl)o1`, 2.2% (inactive). On to `Cc1nn(C)c(C)c1S(=O)(=O)N1CCC(CO)(Cc2ccc(Cl)cc2)CC1`, for which the inhibition is 26.8% (inactive). Take `Cc1ccccc1NC(=S)Nc1cccc([N+](=O)[O-])c1`: the inhibition was 10.9% (inactive). As to `COc1cc(/C=C2\SC(=S)N(Nc3ncc(C(F)(F)F)cc3Cl)C2=O)cc(OC)c1OC`, the inhibition was 0.7% (inactive). Under `O=C(COC(=O)c1cc(S(=O)(=O)N2CCCCC2)ccc1Cl)NCc1ccco1` stands 5% (inactive). Under `COc1cc(OC)cc(C(=O)N[C@H](C(=O)Nc2nc3ccccc3[nH]2)C(C)C)c1` stands 94.9% (active); under `COc1ccc(CC(=O)N/N=C(\C)c2ccccn2)cc1`, 23.4% (inactive); under `COc1ccc2nc(Nc3nc4ccc(NC(C)=O)cc4s3)sc2c1`, -20.2% (inactive). In the case of `S=c1[nH]nc(-c2cccnc2)n1/N=C/C(Cl)=C\c1ccccc1`, the inhibition is -36.5% (inactive).

As to `CC(=O)N1CC(C)c2scc(C)[n+]2-c2ccccc21` (stereo unspecified), the inhibition was -17.2% (inactive). Under `Cc1ccc(CNC(=O)C2CC(=O)N(C3CCCCCCC3)C2)cc1` (stereo unspecified) stands -17.8% (inactive); under `CCn1c(Cc2ccccc2)nnc1SCC(=O)Nc1ccccc1`, -1.3% (inactive); under `Cc1ccc(-n2[nH]c(C)c(/C=N/NC(=O)c3cccc([N+](=O)[O-])c3)c2=O)cc1C`, -33.1% (inactive). In the case of `C/C(=N\NC(=O)Cc1ccc(F)cc1)c1ccc(F)cc1`, the inhibition was 10.7% (inactive). Under `COC(=O)CSc1nccc(-c2cccs2)n1` stands 8.1% (inactive). Under `COc1cc(OC)cc(C(=O)OCC(=O)Nc2sccc2C(N)=O)c1` stands 11.2% (inactive).

On to `CCOc1cccc(-c2nnc3sc(COc4ccc(OC)cc4)nn23)c1`, for which the inhibition was -2.3% (inactive). With `COc1ccc(NC(=O)/C(Cl)=C(/Cl)S(=O)Cc2ccc(C)cc2)cn1` (stereo unspecified) the figure was 91.7% (active); with `COc1ccc(O)c(C(=O)c2cnc3c(c2)c(-c2ccc(F)cc2)c(C#N)c(=O)n3C)c1`, -3.8% (inactive); with `Cc1ccc(CCN2CC(C(=O)O)CC2=O)cc1` (stereo unspecified), -6.2% (inactive).

For `CCCN=C1NC(=O)C(CC(=O)NCCc2ccc(OC)c(OC)c2)S1` (stereo unspecified), the inhibition is 74.7% (active). Turning to `COc1cccc(/C=N/Nc2ncc(C(F)(F)F)cc2Cl)c1O`, the inhibition is 80.5% (active). Under `Cc1cccc(CSc2ccc(-c3cccs3)nn2)c1` stands -24.9% (inactive); under `Cc1cc(C)n(-c2cc(Oc3ccccc3)ncn2)n1`, -14.1% (inactive); under `Cc1cccc(-n2c(C)cc(/C=N\NC(=O)c3cccs3)c2C)c1`, -62.9% (inactive). With `COc1ccc(CCNC(=O)CC2SC(=Nc3cc(C)cc(C)c3)NC2=O)cc1OC` (stereo unspecified) the figure was 2.9% (inactive); with `Cc1cc(N/N=C/c2ccccc2F)c2ccccc2n1`, -7.2% (inactive). Under `Cc1nc(-c2ccc(Cl)cc2)sc1C(=O)CBr` stands 5.2% (inactive).

For the compound `CCC(C)(C)c1ccc(Oc2ccc(NC(=O)COC(=O)C3=COCCO3)cc2)cc1`, the inhibition was 45.6% (active). Regarding `COC(=O)CSc1ncnc2c1cnn2-c1ccc(C)cc1C`, the inhibition is -3.9% (inactive).

Take `COc1ccccc1C1C2=C(COC2=O)Nc2cc3c(cc21)OCO3` (stereo unspecified): the inhibition was 94.5% (active). Under `O=C(CN1CCCCC1)Nc1ccccc1Cl` stands 17.7% (inactive); under `CC(=O)Nc1ccc(NC(=O)COc2ncnc3ccccc23)cc1`, 0.3% (inactive); under `O=C(Nc1ccccc1C(=O)O)c1cc(S(=O)(=O)N2CCCCC2)cs1`, -13.4% (inactive). With `Cc1[nH]c2ccccc2c1/C=N\NC(=O)Cn1nnc(-c2ccccc2)n1` the figure was -1.1% (inactive); with `CCOC(=O)CN/C=C(\C#N)c1ccc(F)cc1`, -29.3% (inactive); with `COc1ccc(-n2nnnc2-c2nc3ccccc3s2)cc1`, -237% (inactive). Under `COc1ccc(Nc2cc(C)nc(-n3nc(C)cc3C)n2)cc1` stands 92.8% (active); under `CCOC(=O)c1cnc(-n2nc(C)cc2C)nc1-n1nc(C)cc1C`, 6% (inactive).

As for `Cc1cc(C)c(S(=O)(=O)N2CCOCC2)cc1C`, the inhibition is 10.3% (inactive). As for `O=C(CSc1ncn[nH]1)Nc1ccnc2ccccc12`, the inhibition was 4% (inactive). Under `O=C(NCc1ccco1)C(=O)c1cn(CC(=O)N2CCCCCC2)c2ccccc12` stands -1.5% (inactive); under `CCOC(=O)c1ccc(N2C(=O)CC(N3CCN(C(=O)c4ccccc4)CC3)C2=O)cc1` (stereo unspecified), -5.3% (inactive). Under `Cn1nnc(NC(=O)CSc2ncn[nH]2)n1` stands 53.1% (active); under `OCCC1CN(Cc2ccc3nsnc3c2)CCN1C1CCCC1` (stereo unspecified), -9.3% (inactive). Regarding `O=C(Nc1ccccc1Cl)/C(Cl)=C(\Cl)S(=O)c1ccccc1` (stereo unspecified), the inhibition is 93.8% (active). With `C/C=C/c1ccc(OCC(O)CN2CCCCCCC2)c(OC)c1` (stereo unspecified) the figure was -39% (inactive); with `CCn1c(CNC(=O)c2ccco2)nnc1SCC(=O)Nc1cccc(F)c1`, -10% (inactive). Under `Cc1cc(C(C)(C)C)cc(S(=O)(=O)Nc2ccc(C(=O)O)cc2)c1C` stands 2.7% (inactive); under `Cc1cc(C2=NNC(=Nc3ccc(S(=O)(=O)N4CCOCC4)cc3)SC2)c(C)n1CC1CCCO1` (stereo unspecified), -30.6% (inactive); under `O=C(CSc1nnc(-c2cccnc2)n1CCc1ccccc1)NCc1ccccc1`, 4.7% (inactive). On to `COc1cc(OC)cc(C(=O)N[C@H](C(=O)OCC(=O)NC(C)c2ccccc2)C(C)C)c1` (stereo partly specified), for which the inhibition was 14.5% (inactive). Under `CSc1nc(-c2ccccc2)nc(C(Cl)Cl)n1` stands 48.7% (active). For the compound `COc1ccc(C(=O)C[n+]2ccc(N)c(C)c2C)cc1`, the inhibition is 6.8% (inactive). With `CCOc1ccccc1C(=O)NCc1ccco1` the figure was -2.6% (inactive); with `COc1cccc(/C=N/Nc2cc(C)nc(-c3ccccc3O)n2)c1O`, 67.5% (active). Under `Cc1ccc(C(=O)OC2CCCN(C)C2)cc1` (stereo unspecified) stands 5.1% (inactive); under `CCOC(=O)C1=C(C)Nc2nc3ccccc3n2C1c1cccs1` (stereo unspecified), 6.6% (inactive). With `COC(=O)CSc1nc(C2CC2)nc2ccccc12` the figure was -12.5% (inactive); with `CCCC(=O)Nc1nc2ccc(NC(=O)c3c(F)c(F)c(OC)c(F)c3F)cc2s1`, 88.8% (active).

Regarding `COc1ccc(OC(C)C(=O)NCCc2nc3ccccc3[nH]2)cc1` (stereo unspecified), the inhibition is -10.4% (inactive). `C=CCc1ccc(OCC(O)CN2CCN(Cc3ccccc3)CC2)c(OC)c1` (stereo unspecified): the inhibition was -8.6% (inactive).

Regarding `CCOC(=O)N1CCN(S(=O)(=O)c2ccc(C(=O)Nc3ccc(F)cc3F)cc2)CC1`, the inhibition was 92.2% (active). With `COc1ccc(CCNC(=O)CN(c2ccccc2)S(C)(=O)=O)cc1OC`, the inhibition is -22.4% (inactive). With `Cc1cc(C(=O)NNC(=O)CCC2CCCCC2)c(C)o1` the figure was -4% (inactive). With `COc1ccc(N2CCN(C(=O)c3ccc4c(Cl)c5c(nc4c3)CCCC5)CC2)cc1` the figure was -5.5% (inactive); with `COc1ccc(CCNS(=O)(=O)c2ccc(C(=O)NCc3ccco3)cc2)cc1OC`, -8.6% (inactive).

As for `CC(=O)c1ccc(Oc2cc(C)nc(-n3nc(C)cc3C)n2)cc1`, the inhibition was 93.7% (active).

As to `COc1ccc(C2CC(=O)Nc3cc(C)c(C)cc32)c(OC)c1OC` (stereo unspecified), the inhibition is -0.3% (inactive).

With `C=CS(=O)c1sc(Cl)c(N2CCOCC2)c1[N+](=O)[O-]` (stereo unspecified), the inhibition was 83.2% (active). Under `COc1ccc(Cl)cc1NC(=O)NC(C)C(C)(C)C` (stereo unspecified) stands -0.1% (inactive); under `CC(=O)Nc1nc(N(C)C)nc(N(C)C)n1`, 4.4% (inactive); under `C=CCOC(=O)C1=C(C)NC(SCC(=O)OCC)=C(C#N)C1c1ccc(C)cc1` (stereo unspecified), -6.5% (inactive). Regarding `CCN(CC)CCCNC(=O)Cn1cnc2sc(C)c(S(=O)(=O)N3CCN(c4ncccn4)CC3)c2c1=O`, the inhibition was -10.4% (inactive). Under `Cc1ccc(OCC(=O)N/N=C/c2ccncc2)cc1` stands 0.8% (inactive). In the case of `CCOC(=O)C(NC(=O)CC(C)C)(Nc1sc2c(c1C(N)=O)CCCC2)C(F)(F)F` (stereo unspecified), the inhibition was 5.1% (inactive). For `Cc1[nH]c2ccccc2c1-c1ccc(Cl)nn1`, the inhibition was 5.5% (inactive). With `C=CCN1C2CCCC1CC(NC(=S)Nc1cccc(OC)c1)C2` (stereo unspecified) the figure was -2.4% (inactive).

With `N#C/C(C(=O)N1CCOCC1)=C1/SC(Cc2ccc(F)cc2)C(=O)N1c1ccccc1` (stereo unspecified), the inhibition was 56.6% (active). With `COc1cc2c(cc1OC)CN(C(=O)c1ccc(S(=O)(=O)N3CCCCCC3)cc1)CC2` the figure was -6.7% (inactive); with `O=C(CCc1n[nH]c(=O)[nH]c1=O)N/N=C/c1ccc(Br)o1`, -6.1% (inactive). Under `O=C(N/N=C/c1coc2ccccc2c1=O)c1cc2ccccc2o1` stands 0.7% (inactive); under `CSCC[C@H](NC(=O)NC1CCCC1)C(=O)O`, 20.9% (inactive).
